In PubChem BioAssay (NCI):
Compounds without any hit were thinned out: in the full panel of roughly 79,000, 15% have a hit. Activity calls are given as the source filed them. Rule as the data show it: active = growth inhibition above about 70%; inactive = the rest.

Assay: NCI Yeast Anticancer Drug Screen. Data for the sgs1 mgt1 strain (AID 161);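 also: 0% = growth of cultures given vehicle only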
Conditions: S. cerevisiae sgs1 mgt1 strain, at 50.0 µM, stronger effect = higher value
Method: Growth inhibition of yeast strains with defined genetic alterations is measured as a screen for potential anti-cancer activity. Selected strains with alterations in DNA damage repair or cell cycle control were exposed to compounds and growth inhibition was measured relative to vehicle treated controls. The strain used in this assay is sgs1 mgt1

Question: Which growth inhibition does the source give for `c1c2c(cc3c1OCN(C1CC1)C3)OCN(C1CC1)C2` here?
Answer: 10% (inactive)

Question: With `OC(CCl)CN1CCN(CC(O)CCl)CC1` (stereo not given) as the compound, how does the growth inhibition read?
Answer: 2.55% (inactive)

Question: For `C1=NCCN=Cc2ccccc2O/N=N/Oc2ccccc21`, which growth inhibition is on record?
Answer: -0.85% (inactive)

Question: For `COc1cc2cc3c4cc(OC)c(OC)cc4cc[n+]3c(CCC(=O)O)c2cc1OC` (tested in a mixture with another compound), which growth inhibition is on record?
Answer: -8.25% (inactive)

Question: Which growth inhibition does the source give for `CC(=O)C1=CCC(C(C)C)C1` (stereo not given) here?
Answer: -1.2% (inactive)

Question: With `Cn1cc(Cc2ccc(-c3ccccc3)cc2)c(=O)c(Cc2ccc(-c3ccccc3)cc2)c1` as the compound, how does the growth inhibition read?
Answer: -2.9% (inactive)

Question: With `O=S(=O)(Cc1c[nH]c2ccccc12)c1ccccc1` as the compound, how does the growth inhibition read?
Answer: 31.1% (inactive)

Question: For `N#CCc1ccccc1C(C#N)C(=O)CCC(=O)C(C#N)c1ccccc1CC#N` (stereo not given), which growth inhibition is on record?
Answer: 22.6% (inactive)

Question: Which growth inhibition does the source give for `Clc1ccc(-c2nnc(-c3ccc(Cl)c(Cl)c3)o2)cc1Cl` here?
Answer: 17.8% (inactive)

Question: With `CCCCCCCCCC/C=C/C=O` as the compound, how does the growth inhibition read?
Answer: 53.8% (inactive)

Question: With `Cc1ccc2[nH]c(=O)cc(C)c2c1` as the compound, how does the growth inhibition read?
Answer: 13.8% (inactive)

Question: For `CCN1C(=O)CC(SCCSC2CC(=O)N(CC)C2=O)C1=O` (stereo not given), which growth inhibition is on record?
Answer: 6.25% (inactive)

Question: For `Nc1nc2c(ncn2C2OC(CO)C3OP(=O)(O)OC32)c(=O)[nH]1` (stereo not given), which growth inhibition is on record?
Answer: -19.4% (inactive)

Question: Which growth inhibition does the source give for `COc1ccc(/C=N/Nc2nc(C)c(C)s2)cc1` here?
Answer: 53.4% (inactive)

Question: Which growth inhibition does the source give for `Oc1ccc(Cl)c(O)c1` here?
Answer: -3.65% (inactive)

Question: For `CCOC(=O)NC(=S)Nc1ccn(C)c1`, which growth inhibition is on record?
Answer: 4.6% (inactive)

Question: For `COc1ccc(CCNC(=S)NCCc2ccc(OC)c(OC)c2)cc1OC`, which growth inhibition is on record?
Answer: 2.1% (inactive)

Question: With `CC1=C(C(=O)Nc2ccccc2C)C(c2ccc(C3C(C(=O)Nc4ccccc4C)=CNC=C3C(=O)Nc3ccccc3C)cc2)C(C(=O)Nc2ccccc2C)=C(C)N1` as the compound, how does the growth inhibition read?
Answer: 28.9% (inactive)

Question: For `Clc1ccccc1C1N2CCCCC2[C@@H]2c3[nH]c4ccccc4c3CCN12` (stereo not given in full), which growth inhibition is on record?
Answer: 9.25% (inactive)

Question: Which growth inhibition does the source give for `CN1C(=O)CC(NC(=O)CNC(=O)c2ccccc2)C1=O` (stereo not given) here?
Answer: 23.1% (inactive)

Question: For `C=C1CCC2[C@@H](CCC3[C@]2(C)CCC[C@]3(C)C(=O)OC)[C@@H]1CC=O` (stereo not given in full), which growth inhibition is on record?
Answer: 9.25% (inactive)

Question: For `O=C(O)Cc1c(-c2ccccc2)nc(=S)[nH]c1-c1[nH]c(=S)nc(-c2ccccc2)c1CC(=O)O`, which growth inhibition is on record?
Answer: -17% (inactive)

Question: Which growth inhibition does the source give for `CCCCN1C(=O)C(CC(=O)OCC)SC1=S` (stereo not given) here?
Answer: -19.9% (inactive)

Question: With `CCOc1cc(/C=C2\N=C(c3ccccc3)OC2=O)ccc1O` as the compound, how does the growth inhibition read?
Answer: 2.6% (inactive)

Question: With `NC(=O)C1CCCN(C2OC(COP(=O)(O)OP(=O)(O)OCC3OC(n4cnc5c(N)ncnc54)C(OP(=O)(O)O)C3O)C(O)C2O)C1` (stereo not given) as the compound, how does the growth inhibition read?
Answer: 15.2% (inactive)

Question: With `NN1CCCC(O)C1` (stereo not given) as the compound, how does the growth inhibition read?
Answer: 4.75% (inactive)

Question: For `CC(C)(O)C1OCC(C2CCC3(C)C4=CCC5C(C)(C)C(O)CCC5(C)C4CCC23C)CC1O` (stereo not given), which growth inhibition is on record?
Answer: 34.8% (inactive)

Question: Which growth inhibition does the source give for `CC(=O)C1(c2ccccc2)C(C)(C)C(C)(C)C(=O)C(C)(C)C1(C)C` here?
Answer: 15.4% (inactive)

Question: Which growth inhibition does the source give for `CCCCC#CCC#Cc1ccccc1` here?
Answer: 6.85% (inactive)

Question: With `CCOC(=O)c1oc2c(OC)ccc3c2c1CCC3` as the compound, how does the growth inhibition read?
Answer: 1.8% (inactive)

Question: With `Cc1ccccc1-n1c(C)nc(-c2ccccc2)cc1=O` as the compound, how does the growth inhibition read?
Answer: -4.9% (inactive)

Question: Which growth inhibition does the source give for `O=C(NCCc1c(-c2ccccc2)[nH]c2ccccc12)C1CCCCC1` here?
Answer: 32.6% (inactive)

Question: Which growth inhibition does the source give for `CC(=O)OCN(C)N=Nc1ccc([N+](=O)[O-])cc1` here?
Answer: 25.8% (inactive)

Question: Which growth inhibition does the source give for `CC(O)C12OC1CC1C3CC4OC45CC(O)CCC5(C)C3CCC12C` (stereo not given) here?
Answer: 38.7% (inactive)

Question: Which growth inhibition does the source give for `CC(C)CC(C#N)C(=O)O` (stereo not given) here?
Answer: -5.15% (inactive)

Question: Which growth inhibition does the source give for `Cc1cc2nc(Cl)n(C3OC(CO)C(O)C3O)c2cc1C` (stereo not given) here?
Answer: 0.15% (inactive)

Question: For `Cc1ccc(NC(=O)C2C(=O)N(c3ccc(C)c(C)c3)C(=O)C2N=N)cc1C` (stereo not given), which growth inhibition is on record?
Answer: 26.6% (inactive)

Question: Which growth inhibition does the source give for `CC(=O)[O][Ga]([Cl])[O]C(C)=O` here?
Answer: 34.1% (inactive)

Question: For `COCn1cnc2c(=O)n(-c3ccc(OC)cc3)c(=S)n(-c3ccc(OC)cc3)c21`, which growth inhibition is on record?
Answer: -28.9% (inactive)

Question: For `O=C1CSC(c2cccc(C(F)(F)F)c2)N1c1nncs1` (stereo not given), which growth inhibition is on record?
Answer: 19.6% (inactive)
